# According to the supplement of paper PMC13380429:
# A number with no mark means an inactive call.
# Test system: Vero E6 infected with SARS-CoV-2
# Assay: inhibition of SARS-CoV-2 cytopathic effect; higher = more antiviral protection, active = above 15
# Conditions: 48 h
Structure (SMILES),inhibition of SARS-CoV-2 cytopathic effect (1 nM),inhibition of SARS-CoV-2 cytopathic effect (8.33 nM) [%],inhibition of SARS-CoV-2 cytopathic effect (100 nM) [%],inhibition of SARS-CoV-2 cytopathic effect (833.33 nM) [%],inhibition of SARS-CoV-2 cytopathic effect (10000 nM) [%]
O=Nc1c(O)[nH]c2c(Cl)c(Cl)ccc12,-0.18%,-0.08,-2.11,-0.54,-3.64
C=C1/C(=C\C=C2/CCC[C@]3(C)[C@@H]([C@H](C)/C=C/[C@H](C)C(C)C)CC[C@@H]23)C[C@@H](O)C[C@@H]1O [doxercalciferol],0.83%,0.03,0.98,2.04,2.69
Cc1ccc(S(=O)(=O)NCl)cc1 [chloramine-T],1.46%,3.35,1.32,0.02,-5.13
Cc1noc(-c2ccc(-c3ccc(CC(=O)O)cc3)cc2)c1NC(=O)O[C@H](C)c1ccccc1,0.92%,0.35,-2.41,-3.36,-4.34
CN1C2C=C(c3sccc3Br)CC1CC2 (stereo not given),24.2% (active),-2.54,-0.99,-2.31,3.11
CC[C@H]1OC(=O)[C@H](C)[C@@H](O[C@H]2C[C@@](C)(OC)[C@@H](O)[C@H](C)O2)[C@H](C)[C@@H](O[C@@H]2O[C@H](C)C[C@H](N(C)C)[C@H]2O)[C@](C)(O)C[C@@H](C)C(=O)[C@H](C)[C@@H](O)[C@]1(C)O [erythromycin],-0.74%,-0.54,-1.16,2.65,1.91
OC(c1ccccc1)(c1ccccc1)C1CCNCC1 [azacyclonol],-0.3%,1.56,-2.53,-0.09,-3.58
O=C(NC(Cc1cc(=O)[nH]c2ccccc12)C(=O)O)c1ccc(Cl)cc1 (stereo not given) [rebamipide],-0.87%,2.6,4.52,2.91,1.77
O=S(=O)(O)c1ccc2[nH]c(-c3ccccc3)nc2c1 [phenylbenzimidazole-sulfonic-acid],-0.84%,2.98,1.91,4.9,-7.89
COc1c(O[C@@H]2O[C@H](CO)[C@@H](O)[C@H](O)[C@H]2O)cc2c(c1OC)-c1ccc(SC)c(=O)cc1[C@@H](NC(C)=O)CC2 [thiocolchicoside],0.08%,2.05,-0.7,-5.51,-3.66
CCc1cc(O)c(Oc2ccc(C(N)=O)cc2F)cc1F,0.22%,-0.22,0.21,-0.53,-0.97
CCc1c2c(nc3ccc(OC(=O)N4CCC(N5CCCCC5)CC4)cc13)-c1cc3c(c(=O)n1C2)COC(=O)[C@]3(O)CC [irinotecan],-2.2%,1.89,1.85,1.56,-0.23
